One may read the AC50 as the concentration at which the activity in the assay is half-maximal.

Results on eight compounds are retold here after PubChem BioAssay (EPA / NIEHS).

Assay [1] has as its system DIO1 (gene 1733). Briefly: CCTE_GLTED_hDIO1: CCTE's human Deiodinase 1 (DIO1) Inhibition Assay, Great Lakes Toxicology and Ecology Division (GLTED) Lab (AID 2283987; active = hit-call score of the fitted dose curve at least 0.9, where 1 is the maximum;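 also: isolated human DIO1 enzyme in a cell-free setup rather than cells; enzyme activity read as free iodide liberated from substrate via Sandell-Kolthoff colorimetry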). The method, boiled down: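 Cell-free human DIO1 enzyme was incubated with test chemical for 3 h, and iodide released from substrate was measured by Sandell-Kolthoff absorbance. Loss of signal versus DMSO baseline indicated inhibition; plates were run in triplicate.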

The nature of assay [2]: CCTE_Harrill_HTTr_Viability_MCF7: CCTE's 6-hour Cell Viability Assessment for the High-Throughput Transcriptomics (HTTr) Platform, in MCF-7 cells cultured in DMEM + 10% fetal bovine serum, Harrill Lab (AID 2284010). The method, boiled down: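 PI exclusion, high-content imaging; 8-pt dilution series, 6 h exposure; bidirectional fit vs DMSO (neg. ctrl/baseline); gain of signal = loss of membrane integrity.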

Assay [3] can be described thus: CCTE_Harrill_HTTr_Apoptosis_MCF7: CCTE's 6-hour Apoptosis Assessment for the High-Throughput Transcriptomics (HTTr) Platform, in MCF-7 cells cultured in DMEM + 10% fetal bovine serum, Harrill Lab (AID 2284011). The method, boiled down: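 MCF-7 cells in DMEM + 10% fetal bovine serum were exposed to chemicals for 6 hours over an eight-point dilution series. Caspase-3/7 activation was imaged by high content imaging with CellEvent Caspase 3/7 Green; bidirectional fitting used DMSO as baseline.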

Assay [4] can be described thus: CCTE_Harrill_HTTr_CellCount_MCF7: CCTE's Cell Proliferation Assessment for the High-Throughput Transcriptomics (HTTr) Platform, Harrill Lab (AID 2284012; active = hit-call score of the fitted dose curve at least 0.9, where 1 is the maximum;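 also: count of Hoechst-stained nuclei per well by high-content imaging in MCF-7 cells; cells exposed to compound for six hours; intended direction is loss of nuclei count meaning fewer cells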). The method, boiled down:
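Readout: Hoechst nuclear count by high-content imaging. MCF-7, 8-point dilution series, 6 h exposure. Bidirectional fit vs DMSO baseline.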

In assay [5] the target is Nucleoli Translocation, AR (gene 367) (UniProt P10275). Nature of the assay: UPITT_HCI_U2OS_AR_TIF2_Nucleoli_Agonist: University of Pittsburgh U2OS Androgen Receptor-Transcriptional Intermediary Factor 2 (AR-TIF2) Agonism High Content Imaging Assay for Nucleoli Translocation (AID 2283998; active = hit-call score of the fitted dose curve at least 0.9, where 1 is the maximum). The method, boiled down:
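Cells express human AR fused to red fluorescent protein and TIF2 fused to GFP. Red fluorescence in the nucleolar region was quantified by high-content imaging and fitted as gain-of-signal against a DMSO baseline. Compounds were tested at 0.195 to 50 uM final (0.5% DMSO).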

In assay [6] the target is Ratio of Nucleoli Translocation and Cytoplasm, AR (gene 367) (UniProt P10275). Briefly: UPITT_HCI_U2OS_AR_TIF2_Nucleoli_Cytoplasm_Ratio_Antagonist: University of Pittsburgh U2OS Androgen Receptor-Transcriptional Intermediary Factor 2 (AR-TIF2) Antagonism High Content Imaging Assay for Ratio of Nucleoli Translocation and Cytoplasm (AID 2283999; active = hit-call score of the fitted dose curve at least 0.9, where 1 is the maximum;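 also: antagonists lower the DHT-driven ratio of nucleolar to cytoplasmic red signal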). In short, it runs like this: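 Read-out is the ratio of nucleolar to cytoplasmic AR-RFP fluorescence, imaged by high-content microscopy in U2OS cells coexpressing TIF2-GFP. Single-point 20 uM screen, triplicate confirmation, then 0.195–50 uM dose response; activity referenced to DHT baseline.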
Sequence of Ratio of Nucleoli Translocation and Cytoplasm, AR (gene 367) (P10275 whole entry, looked up): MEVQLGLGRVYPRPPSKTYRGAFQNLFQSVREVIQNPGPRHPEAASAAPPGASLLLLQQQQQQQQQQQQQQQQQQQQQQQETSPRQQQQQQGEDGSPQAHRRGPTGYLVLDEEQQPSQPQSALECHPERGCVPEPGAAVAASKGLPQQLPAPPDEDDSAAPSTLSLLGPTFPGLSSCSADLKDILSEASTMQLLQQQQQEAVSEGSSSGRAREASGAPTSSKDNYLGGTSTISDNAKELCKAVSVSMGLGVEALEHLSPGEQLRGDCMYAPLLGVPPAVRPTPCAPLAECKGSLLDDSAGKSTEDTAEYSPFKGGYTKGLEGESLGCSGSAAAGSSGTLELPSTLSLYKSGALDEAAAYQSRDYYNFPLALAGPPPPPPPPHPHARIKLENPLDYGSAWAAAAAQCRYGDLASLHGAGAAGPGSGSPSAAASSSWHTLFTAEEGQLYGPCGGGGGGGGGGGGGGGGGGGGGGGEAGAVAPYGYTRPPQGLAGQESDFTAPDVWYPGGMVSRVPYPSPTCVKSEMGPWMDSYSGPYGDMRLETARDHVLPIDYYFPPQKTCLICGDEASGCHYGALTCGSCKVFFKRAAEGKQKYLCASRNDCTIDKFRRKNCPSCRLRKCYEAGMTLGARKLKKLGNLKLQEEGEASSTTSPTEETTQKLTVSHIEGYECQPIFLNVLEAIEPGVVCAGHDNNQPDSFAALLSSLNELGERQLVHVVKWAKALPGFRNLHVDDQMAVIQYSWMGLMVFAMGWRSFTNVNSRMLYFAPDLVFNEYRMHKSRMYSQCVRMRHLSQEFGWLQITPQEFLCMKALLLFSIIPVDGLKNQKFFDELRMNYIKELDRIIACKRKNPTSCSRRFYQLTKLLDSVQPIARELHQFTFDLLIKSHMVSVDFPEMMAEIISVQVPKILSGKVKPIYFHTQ

Assay [7] shares this target. Briefly: UPITT_HCI_U2OS_AR_TIF2_Nucleoli_Cytoplasm_Ratio_Agonist: University of Pittsburgh U2OS Androgen Receptor-Transcriptional Intermediary Factor 2 (AR-TIF2) Agonism High Content Imaging Assay for Ratio of Nucleoli Translocation and Cytoplasm (AID 2284000; active = hit-call score of the fitted dose curve at least 0.9, where 1 is the maximum;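 also: hits raise the red nucleolar to cytoplasm ratio above vehicle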). The method, boiled down:
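Compounds tested at 20 uM final in primary screen (0.2% DMSO) and 0.195-50 uM final in dose-response (0.5% DMSO). Imaging of human U2OS cells bearing RFP-AR and GFP-TIF2; endpoint is nucleoli/cytoplasm red signal ratio, positive direction relative to DMSO.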

The nature of assay [8]: CCTE_Shafer_MEA_acute_spike_number: CCTE's Neural Acute Assay for Total Number of Spikes, Shafer Lab (AID 2284008).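 As to AC50: curve fitted for decrease in spike count so AC50 reflects inhibitors.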 The method, boiled down:
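Primary rat cortical neurons on 16-electrode MEA wells; on DIV 13 or 15, 40-min baseline then 40-min recording with compound (0.03-40 uM) at 37 C. Spikes detected at 8x rms noise; percent change versus baseline, DMSO as negative control.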

The nature of assay [9]: CCTE_Shafer_MEA_acute_firing_rate_mean: CCTE's Neural Acute Assay for Mean Firing Rate, Shafer Lab (AID 2284009).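 Also: analyzed for loss of signal so actives lower firing rate relative to DMSO.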 In short, it runs like this:
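Primary rat cortical neurons on 16-electrode MEA wells were exposed on DIV 13 or 15 to compound (0.03-40 uM). Spike counts per recording time, averaged over electrodes, were compared between 40-min baseline and 40-min post-exposure recordings as percent change.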

Assay [10] can be described thus: CCTE_Shafer_MEA_acute_burst_number: CCTE's Neural Acute Assay for Single-Electrode Bursts, Shafer Lab (AID 2284013). In short, it runs like this: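 Primary rat cortical neurons on 16-electrode MEA wells, DIV 13 or 15, exposed to compound (0.03-40 uM; ≥3 wells); 40-min recordings at 37 C before and after treatment. Burst count expressed as percent change from baseline, DMSO as negative control.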

Assay [11] can be described thus: CCTE_Shafer_MEA_acute_burst_duration_mean: CCTE's Neural Acute Assay for Mean Burst Duration, Shafer Lab (AID 2284014).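 Also: hits are decreases in mean burst duration relative to DMSO controls.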 In short, it runs like this:
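Mean burst duration was compared between a 40 min baseline and a 40 min recording in the presence of compound (0.03-40 uM, 37 C), giving percent change per well. Cultures were rat cortical neurons at DIV 13 or 15; wells needed ≥10 active electrodes.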

Assay [12] in a line: CCTE_Shafer_MEA_acute_per_burst_spike_number_mean: CCTE's Neural Acute Assay for Average Number of Spikes Per Burst, Shafer Lab (AID 2284015).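 Also: hits are decreases in mean spikes per burst versus baseline.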 In short, it runs like this:
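Rat primary cortical neurons on 48-well MEAs (DIV 13 or 15) were treated with 0.03-40 uM compound at 37 C. Mean spikes per burst over 40 min were recorded before and after exposure and expressed as percent change from baseline, relative to DMSO.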

Assay [13] can be described thus: CCTE_Shafer_MEA_acute_burst_percentage_mean: CCTE's Neural Acute Assay for Percentage of Spikes in a Burst, Shafer Lab (AID 2284017).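 As to AC50: curve fitted for loss of signal so potency reflects decreased burst percentage.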 In short, it runs like this: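 Primary rat cortical neurons on 48-well MEA plates, treated on DIV 13 or 15 at 0.03-40 uM. Spikes detected at 8x rms noise at 37C; percent change from 40-min baseline to 40-min post-dose recording, fitted versus DMSO.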

Assay [14] can be described thus: CCTE_Shafer_MEA_acute_burst_percentage_std: CCTE's Neural Acute Assay for Standard Deviation of Burst Percentage, Shafer Lab (AID 2284018).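 Also: fitted in the negative direction so actives lower burst percentage SD.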 The method, boiled down:
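Value is percent change from baseline in the across-electrode SD of spikes-in-bursts percentage, wells with >/= 10 active electrodes. Acute 40-min exposure to 0.03-40 uM on DIV 13 or 15 rat cortical cultures, recorded at 37 C after 40-min baseline.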

Assay [15] is described as follows: CCTE_Shafer_MEA_acute_per_network_burst_spike_number_mean: CCTE's Neural Acute Assay for Average Number of Spikes in a Network Burst, Shafer Lab (AID 2284019).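 As to AC50: curve fitted for loss of signal so actives reduce spikes per network burst.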 In short, it runs like this:
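Percent change from baseline in mean spikes per network burst, spikes detected at 8x rms noise. Each compound at 0.03-40 uM in at least three wells of rat cortical cultures, recorded 40 min before and 40 min during exposure.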

Assay [16] is described as follows: CCTE_Shafer_MEA_acute_per_network_burst_spike_number_std: CCTE's Neural Acute Assay for Standard Deviation of Number of Spikes in a Network Burst, Shafer Lab (AID 2284020).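 Also: fitted for decrease in spike-number SD versus DMSO so actives lower it.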 The method, boiled down:
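Endpoint: percent change from 40 min baseline in standard deviation of spikes per network burst, after 40 min compound exposure (0.03-40 uM, 37 C). Cortical rat neurons on MEA at DIV 13 or 15; spikes detected at 8x rms noise, 300-5000 Hz band-pass.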

Assay [17] can be described thus: CCTE_Harrill_HTTr_Apoptosis_PRF_DMEM_24hr: (Pilot) CCTE's 24-hour Apoptosis Assessment for the High-Throughput Transcriptomics (HTTr) Platform, in MCF-7 cells cultured in phenol red-free DMEM + 10% charcoal-stripped fetal bovine serum, Harrill Lab (AID 2283986). The method, boiled down: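 Eight concentrations tested for 24 h on MCF-7 grown in charcoal-stripped serum, phenol red-free DMEM. High content imaging of CellEvent Caspase 3/7 Green signal gives apoptosis read-out, fitted both ways relative to DMSO.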

Assay [18] can be described thus: CCTE_Simmons_MITO_basal_resp_rate: CCTE's HepG2 Seahorse XF Respirometric Screening Assay at Basal Respiratory State, Simmons Lab (AID 2284001). The following applies: actives raise or lower the signal. In short, it runs like this:
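Basal-phase OCR in HepG2 cells, read at 6-min intervals across a 72-min run, with test compound injected at 125 nM–100 uM final (7 points). Fitted both directions against DMSO; three biological replicates per concentration.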

Assay [19] can be described thus: CCTE_Simmons_MITO_max_resp_rate: CCTE's HepG2 Seahorse XF Respirometric Screening Assay at Maximal Respiratory State [uncoupled], Simmons Lab (AID 2284002). The following applies: actives raise or lower the signal. In short, it runs like this: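 HepG2 oxygen consumption was read on a Seahorse XF96 after FCCP uncoupler injection, following test compound injection; 7 concentrations, 125 nM–100 uM final, three biological replicates. Bidirectional fitting against DMSO vehicle baseline.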

A short description of assay [20]: CCTE_Simmons_MITO_viability: CellTiter-Glo Viability Assessment for CCTE's HepG2 Seahorse XF Respirometric Screening Assay [post-hoc], Simmons Lab (AID 2284007; active = hit-call score of the fitted dose curve at least 0.9, where 1 is the maximum;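 as to AC50: cells exposed to chemical for 90 min before the ATP read; actives lower ATP signal relative to DMSO baseline meaning reduced viability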). The method, boiled down: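 Luciferase-coupled ATP luminescence, single endpoint. HepG2, post-respirometry. Compound 125 nM–100 uM final, 7 conc., 90 min. n=3 biological, technical singles. DMSO vehicle/baseline; dichlone 10 nM–100 uM, 8 conc., as positive control.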

Several values for one entry are separate records, joined by “and”; a condition that tells them apart may be missing. Equal values may be shown once. Results filed as inconclusive are left out. Where a structure was tested more than once in an assay, its records may differ in their call. Activity calls are given as the source filed them. The calls were made as follows, unless noted: active = hit-call score of the fitted dose curve at least 0.9, where 1 is the maximum; inactive = score below 0.9.

Sequence of Nucleoli Translocation, AR (gene 367) (P10275 whole entry, looked up, the tested form may be a part): as the sequence (P10275 whole entry, looked up) above

On to `S=C(S)NCCNC(=S)S.[Mn+2].[S-]C([S-])=NCCN=C([S-])[S-].[Zn+2]`, for which the AC50 in assay [1] was 29.5 µM (active) and 50 µM (active). Further, the result in assay [2], in assay [3] and in assay [4] was inactive.
Consider `O=C(c1ccccc1)C1CCCCC1`, for which the compound was classed as inactive in assay [5], in [6], in assay [7], in assay [8], in assay [9] and in [10]. The result in [11], in assay [12], in [14], in [15] and in [16] was inactive. The AC50 in [13] is 20 µM (active).
In the case of `Cc1nn(C)c(Oc2ccccc2)c1C=NOCc1ccc(C(=O)OC(C)(C)C)cc1`, the result in [17], in assay [5], in assay [6], in [20], in [2] and in assay [3] was inactive. Moreover, the call in assay [4], in assay [11] and in assay [16] was inactive. The AC50 in assay [18] was 1.15 µM (active) and 1.55 µM (active); in assay [19] it was 884 nM (active) and 948 nM (active); in assay [20] it was 2.81 µM (active); in [8], 0.00424 µM (active); in [9], 0.00449 µM (active); in [10], 0.003 µM (active). Moreover, the AC50 in assay [12] is 3.08 µM (active); in assay [13], 3.26 µM (active); in [14], 7.36 µM (active); in assay [15], 0.39 µM (active).
As for `C=CCOC(Cn1ccnc1)c1ccc(Cl)cc1Cl` (stereo not drawn), the result in assay [17], in [20], in assay [2], in [3], in [4] and in [11] was inactive. The compound was classed as inactive in [12], in [15] and in assay [16]. The AC50 in assay [18] was 24.3 µM (active); in [19], 38.2 µM (active); in [8] it was 6.09 µM (active); in [9], 6.09 µM (active); in assay [10] it was 3.97 µM (active); in assay [13] it was 2.09 µM (active). For the same compound, the AC50 in assay [14] was 3.32 µM (active).
Regarding `CCOC(=O)NCCOc1ccc(Oc2ccccc2)cc1`, the AC50 is 21.5 µM (active) in assay [18] and 19.8 µM (active) in [19]. Also, the call in assay [20], in [2] and in [3] was inactive.
Consider `COC(=O)CSc1cc(N=c2sc(=O)n3n2CCCC3)c(F)cc1Cl`, for which the outcome in [5], in assay [6], in [7], in assay [2] and in [3] was inactive.
With `O=C(O)C1(C(=O)Nc2ccc(Cl)cc2Cl)CC1`, the compound was classed as inactive in assay [5], in assay [7], in [18], in assay [2], in [3] and in [4]. For the same compound, the AC50 in [19] is 37.8 µM (active); in assay [20], 29.3 µM (active).
In the case of `CSC(=O)c1cccc2nnsc12`, the compound was classed as inactive in assay [5], in assay [6], in assay [7], in [8], in assay [9] and in assay [2]. In addition, the result in [3], in assay [10], in [11], in [12], in assay [13] and in assay [14] was inactive. The call in assay [15] and in assay [16] was inactive.
